Source: PubChem BioAssay (National Center for Advancing Translational Sciences (NCATS))
DT40 TDP1 no CPT – qHTS for Inhibitors of human tyrosyl-DNA phosphodiesterase 1 (TDP1): qHTS in cells in absence of CPT; 15% of 420,000 active; AID 686978, 2013; DT40 Tdp1-/- hTDP1 cells, no CPT, ATP luminescence, 48 h; Potency, µM (titrated, usually from 46.2 µM), without a hit: top-dose activity change, negative = growth inhibition, actives largely listed as inhibitors; further: potency means the concentration at half of the fitted maximal effect; nearly all actives have a fitted effect of over 55% in size
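Luminescent ATP content (CellTiter-Glo) served as the growth readout. Knockout chicken DT40 cells expressing human TDP1 were exposed to compounds without camptothecin for a minimum 48 hr at 37 °C.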
HT1080 IDH1KD tx – qHTS for induction of synthetic lethality in tumor cells producing 2HG: qHTS for the HT-1080-IDH1KD cell line | HT-1080 IDH1 knockdown viability, ATP luminescence, 48 h | Potency, µM (titrated, usually from 46.1 µM), for inactives: top-dose activity, negative = toxicity, usual class: cytotoxic | 2% of 360,000 active;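 further: potency means the concentration at half of the fitted maximal effect; 0% = DMSO wells and -100% = cell-free medium wells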
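HT-1080-IDH1KD cells (IDH1 knocked down), 750/well in RPMI with 5% FBS, treated with compound 48 h at 37 degrees C. Viability by CellTiter-Glo luminescence, normalised to DMSO and no-cell wells; concentration-response curves classed.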
DT40 TDP1 CPT – qHTS for Inhibitors of human tyrosyl-DNA phosphodiesterase 1 (TDP1): qHTS in cells in presence of CPT. chicken DT40 Tdp1-/-;hTDP1 cells + 20 nM CPT, ATP luminescence, 48 h. Potency, µM (series often up to 46.2 µM), without a hit: top-dose activity change, negative = growth inhibition, most hits filed as inhibitors. 12% of 420,000 active. AID 686979, 2013; further: potency means the concentration at half of the fitted maximal effect; nearly all actives have a fitted effect of over 55% in size
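Chicken DT40 Tdp1-/- cells complemented with human TDP1, 400 cells/well, exposed to compounds plus 20 nM camptothecin for at least 48 h at 37 C; viability read as ATP content by CellTiter-Glo luminescence.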
IL-1B inflam inh – qHTS for Inhibitors of Inflammasome Signaling: IL-1-beta AlphaLISA Primary Screen; THP-1 LPS/ATP IL-1B secretion, AlphaLISA, 16 h; hits give low values; activity change, % at 57.5 µM; 4.7% of 360,000 active; in the data active means activity change below about -50%; inconclusive means mostly about -30% to -49%
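THP-1 cells pretreated 1 hr with compounds (up to 57.5 uM final), then stimulated with LPS (250 ng/mL final) plus ATP (1.25 mM final); secreted IL-1B measured by AlphaLISA after 16 hr, decreased signal indicating inhibition.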
HT1080-NT tox – qHTS for induction of synthetic lethality in tumor cells producing 2HG: qHTS for the HT-1080-NT fibrosarcoma cell line; 1.6% of 360,000 active; AID 686970, 2013; Potency, µM (doses to about 46.1 µM), for inactives: top-dose activity, negative = less viability, hits mostly cytotoxic; HT-1080-NT fibrosarcoma viability, CellTiter-Glo ATP luminescence, 48 h;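 further: NT is the 2HG producing partner of a matched IDH1 knockdown line; potency means the concentration at half of the fitted maximal effect; 0% = DMSO-treated cells and -100% = media-only wells without cells; nearly all actives have a fitted effect of over 55% in size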
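Fibrosarcoma NT cells, 750 per well in 5% FBS RPMI, were exposed to compound for 48 hours. Viability: CellTiter-Glo luminescence.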
Active calls of the source: *; ? = inconclusive; · = no result shown. Rows were chosen to be rich in hits. Some 19% of all compounds tested hit in one or more screens of this group. Unless noted, the call rests on the fitted dose curve; in most records, active means well fitted curve in the direction sought with a large enough effect; inconclusive means small, poorly fitted or top-dose-only effect, or another doubt; inactive means no such curve, though single readings can be large; an effect the other way counts as inactive or inconclusive. Unless noted, on the % scale 0 is the no-effect control and ±100 the full control effect.

SMILES | DT40 TDP1 no CPT | HT1080 IDH1KD tx | DT40 TDP1 CPT | IL-1B inflam inh | HT1080-NT tox
Cc1nn(C)c(Oc2ccccc2)c1CCNC(=O)C(C)(C)C | -1.8% | 2.1% | -4.0% | 10.6 | 6.4%
Cc1ccc(OCc2nc(-c3ccc(C(=O)NCCc4ccc(S(N)(=O)=O)cc4)cc3)oc2C)cc1 | 23.1µM* | · | 14.6µM* | · | ·
CCC(c1nnnn1Cc1ccccc1)N(Cc1ccco1)Cc1cc2cc(OC)ccc2[nH]c1=O (stereo unspecified) | 20.6µM* | ? | 16.4µM* | -54.0* | ?
COCCCNC(=O)c1sc2ncccc2c1-n1cccc1 | -27.6% | · | -27.3% | · | ·
CC(C)(C)c1ccc(C(=O)N2CCN(CCNC(=O)C(=O)NCc3ccc(Cl)cc3)CC2)cc1 | 20.6µM* | ? | 14.6µM* | -67.3* | ?
CCC(C)(C)NC(=O)C(c1ccccc1F)N(Cc1ccco1)C(=O)c1csnn1 (stereo unspecified) | ? | -1.4% | -18.5% | -5.3 | -20.9%
O=C(O)CN(Cc1ccccc1)S(=O)(=O)c1ccc(F)cc1 | -26.3% | -0.8% | 5.4% | -0.4 | 2.2%
COc1cc(NC(=O)CNC(=O)Cn2ccc3ccccc3c2=O)cc(OC)c1OC | ? | 19.3% | -20.2% | 3.7 | ?
O=C(CCCC(=O)N/N=C/c1ccccc1C(=O)O)N/N=C/c1ccccc1C(=O)O | -19.3% | 12.6% | -20.3% | 9.9 | 7.8%
CCCCNc1nc2c(c(=O)n(C)c(=O)n2C)n1CCC | ? | 5.4% | ? | 10.1 | -16.8%
CCOc1cc(Br)c(CC(=O)NC2CCCCCC2)cc1OCC | 20.6µM* | -12.9% | ? | -5.3 | -13.4%
CN(c1ccc(C(=O)NCCSCc2ccc(Cl)cc2)cc1)S(=O)(=O)c1ccccc1 | 16.4µM* | 4.8% | 16.4µM* | -9.5 | 7.1%
Cc1ccc(S(=O)(=O)C2CCN(c3nc(-c4cccs4)nc4ccccc34)CC2)cc1 | ? | 19.1% | 11.2µM* | · | -1.0%
Cc1cc2n(n1)CCC(=O)N2Cc1ccc(C(=O)Nc2cc(Cl)ccc2C)cc1 | 20.6µM* | · | ? | · | ·
O=C(COC(=O)c1ccc(S(=O)(=O)C(F)F)cc1)Nc1cccnc1Cl | -11.6% | 14.6% | 9.3% | 1.0 | 4.3%
COc1ccc(CCNC(=O)CN(c2cc(OC)ccc2OC)S(=O)(=O)c2ccccc2)cc1 | ? | -4.3% | ? | -26.1 | 20.9%
CC(=O)NC1Sc2ccccc2N=C1c1ccccc1 (stereo unspecified) | ? | -1.3% | ? | 0.0 | -3.5%
CC(C(=O)NCC(=O)Nc1ccc(F)c(F)c1F)N1CCN(Cc2ccc(C#N)cc2)CC1 (stereo unspecified) | 5.5% | -2.1% | 0.3% | 8.8 | 4.8%
O=C(Nc1ccccc1)c1cc(C2CCCCN2C(=O)c2ccc3c(c2)CCO3)on1 (stereo unspecified) | 18.4µM* | 3.1% | 23.1µM* | -7.0 | 14.2%
COCc1cc(Sc2ccc(Cl)cc2)nc(C)n1 | -8.6% | -3.6% | ? | 15.5 | -11.7%
CC(Oc1cccc(Cl)c1)C(=O)Nc1ccccc1C(=O)N1CCCCC1 (stereo unspecified) | ? | -4.5% | 23.1µM* | -7.2 | -1.7%
CC(=O)N1c2c(cc(Br)cc2S(=O)(=O)N2CCN(c3cccc(Cl)c3)CC2)CC1C (stereo unspecified) | 9.2µM* | · | 10.3µM* | · | ·
Cc1[nH]nc2ncc(C(=O)c3ccccc3O)cc12 | ? | ? | 10.3µM* | -50.8* | 1.4%
CCC(CO)Nc1ccn2nc(-c3ccccc3)cc2n1 (stereo unspecified) | ? | 19.8% | -13.2% | 24.2 | 13.0%
COc1ccc(C(=O)NNC(=O)c2ccc(C(C)(C)C)cc2)cc1 | -17.0% | 13.2% | 1.5% | -2.1 | -12.8%
SMILES | DT40 TDP1 no CPT | HT1080 IDH1KD tx | DT40 TDP1 CPT | IL-1B inflam inh | HT1080-NT tox
O=C(Nc1ccc(F)cc1F)N1CCCN(c2ccc(C(F)(F)F)cn2)CC1 | ? | 13µM* | ? | ? | ?
CC1=CC(C2CC(=O)N(c3ccc(C)cc3)C2=O)CC2C(=O)N(c3ccc(C)cc3)C(=O)C12 (stereo unspecified) | ? | -16.3% | 11.5% | 0.0 | 3.9%
Cc1ccc2c(=O)cc(C(=O)Nc3sc4c(c3C(=O)NCC3CCCO3)CCCC4)oc2c1C (stereo unspecified) | -17.3% | · | -2.8% | · | ·
Oc1ccc(Cl)cc1C1C=C(c2ccc3c(c2)OCO3)NC(c2ccc(Br)cc2)N1 (stereo unspecified) | ? | · | 15.8µM* | · | ·
COc1ccc2[nH]cc(CCNc3nc(-c4cccnc4)nc4ccccc34)c2c1 | ? | · | 23.1µM* | · | ·
CCC(C(=O)NC(C)(C)C)n1c(-c2ccc3c(c2)OCO3)nc2ccccc21 (stereo unspecified) | ? | 8.7% | ? | 16.1 | 10.3%
Cc1ccc(CCNC(=O)C2CCC(=O)N2C(C)C)cc1 (stereo unspecified) | -18.1% | 5.0% | -6.1% | -0.7 | 15.7%
COc1ccc(C(=O)CN2Cc3ccccc3C2=N)cc1 | 18.4µM* | -21.1% | 16.4µM* | -18.2 | -21.7%
Cc1ccc(Cl)cc1N1CCN(c2ncnc3onc(-c4ccc(F)cc4)c23)CC1 | -6.7% | · | -0.5% | · | ·
COc1ccccc1N1CCN(S(=O)(=O)CCNC(=O)C23CC4CC(CC(C4)C2)C3)CC1 | ? | -26.4% | ? | -6.2 | ?
CCc1ccccc1NC(=O)c1cn(C)c(=O)c2ccccc12 | -9.4% | · | -18.8% | · | ·
CCOC(=O)c1c(C)c(C(=O)Nc2ccc(N(C)C)cc2)c(C)n1CC | 4.61µM* | 7.08µM* | 7.31µM* | -3.4 | 8.91µM*
Cc1ccc(S(=O)(=O)NCc2ccc(C(=O)NCCCN3CCC(Cc4ccccc4)CC3)cc2)cc1 | -6.9% | ? | 6.3% | -64.6* | ?
COCCCNC(=O)CCCN1C(=O)CCn2nc(-c3cn(C)c4ccccc34)cc21 | -20.4% | · | 0.4% | · | ·
CCCNC(=O)c1cc(C2CCCCN2S(C)(=O)=O)on1 (stereo unspecified) | -6.9% | 16.2% | -8.8% | 4.1 | 5.3%
O=C(c1cc2cc(Br)ccc2o1)N1CCCCC1 | 20.6µM* | 7.0% | ? | -19.1 | 4.4%
CCOC(=O)N1CCN(C(=O)CSc2nc(=O)n3ccc(C)cc3n2)CC1 | -21.0% | -7.6% | ? | -1.3 | -0.3%
